We go through 57 molecules from ChEMBL document CHEMBL4513216, “Probing the Open Global Health Chemical Diversity Library for Multistage-Active Starting Points for Next-Generation Antimalarials” (ACS Infect Dis, 2020).

About 8,600 (12%) of roughly 69,000 compounds showed an effect of 50% or more. The list comes from a sample in which strong results are over-represented; it also holds similar structures and randomly drawn compounds.

For this test, the system named is Plasmodium berghei. As to the kind of experiment: Screen against P. berghei liver stage (PbLuc), transformed with Luciferase, at 10uM. The settings on record: tested at 10 uM. Type of test: functional, HepG2.
In the case of `CCOc1ccc(C(=O)NCc2ccnc(N3CCN(C)CC3)c2)cn1`, the INHIBITION is on record as 14%. Then `Cc1nc(-c2noc3ccc(C(=O)NCCN4CCOCC4)cc23)cs1`, with 46.7%; and `COc1ccccc1N1CCCC(NC(=O)Nc2cccnc2)C1` (configuration not stated), with 10.7%. Then `CN(C)CCOCC1CN(C(=O)c2cccn2C)Cc2ccnn2C1` (configuration not stated), with -7.59%.

Regarding `O=C(NCC(=O)N1CCCC1)c1nc(Cc2c(Cl)cccc2Cl)no1`, the INHIBITION worked out at -32.8%. Turning to `Cc1cc(-c2cnc(N3CCNC(=O)C3)nc2-c2ccncc2)on1`, the INHIBITION was 50.8%. Then `Cc1ccc(OCCN(C)Cc2nc3c(cnn3C)c(=O)[nH]2)cc1`, with 23.7%. With `O=C(O)Cc1cccc(-n2ccnc2-c2ccc(F)c(Cl)c2)c1`, the INHIBITION is given as -10.5%. `CC(C)c1cc(C2CCN(C(=O)Cn3cnnn3)CC2)[nH]n1`: the INHIBITION was determined as 35.1%. Then `CN1CCC(c2cncc(-c3cccc(Cl)c3)n2)CC1`, with 19.6%; and `Oc1nnc(-c2ccccc2)c2sc(N3CCCCC3)nc12`, with 57%; and `CC(=O)N1C[C@H]2CC[C@@H](C1)N(S(=O)(=O)c1cc(F)ccc1C)C2`, with -18.1%.

Turning to `COc1ccc(S(=O)(=O)N2CCN(C)c3ncccc3C2)cc1`, the INHIBITION was 42.1%.

`CCCn1cc(C(=O)NCc2nnc(-c3ccc(C)nc3)o2)c(C)n1`: the INHIBITION was determined as 14.6%. Then `N#Cc1ccc(OC2CCN(C(=O)COCC3CCCO3)CC2)cc1` (configuration not stated), with -13.9%; and `Cc1cccc(N2CCc3ncnc(C4CC4)c3CC2)n1`, with -11.6%; and `CCn1ncc(NC(=O)CCn2ncc3c(Cl)cccc32)c1C`, with 9.32%. Then `c1csc(CN2CCCn3cnc(CN4CCCC4)c3C2)c1`, with 41.6%; and `Cc1cccc(CN2CC[C@H]3C[C@H](C)O[C@@H]3C2)n1`, with 56.7%. For the molecule `Cc1[nH]c2c(F)cccc2c1CC(=O)NCCCc1csc(N)n1`, the INHIBITION was 1.24%. Then `CN(C)CCN(Cc1ccc(C(F)(F)F)cc1)C(=O)c1cc[nH]n1`, with 63.3%; and `NC(=O)c1ccc(N2CCCCC2)c(NC(=O)c2cncc(Br)c2)c1`, with 46.8%. With `COc1cccc(CN2CCCC3(CCN(C(=O)[C@H]4CCCO4)C3)C2)c1` (some centres not stated), the INHIBITION is 13.2%. Consider `CCCS(=O)(=O)N1CC(=O)N(Cc2ccccc2OC)CC(O)C1` (configuration not stated), for which the INHIBITION is given as 41.1%. Then `O=C(NCC1CCN(Cc2cc3ccccc3[nH]2)C1)c1ccsc1` (configuration not stated), with 40.8%.

As to `CNc1ccc(C2CN(c3nc(C)cc(C)n3)CCO2)nc1` (configuration not stated), the INHIBITION is listed as -7.9%. Then `CCC(C#N)NC(=O)c1sccc1OC` (configuration not stated), with 26.4%. Then `N#CCCN(C(=O)CN1CCCC1c1cccs1)c1ccccc1F` (configuration not stated), with 13.833%; and `CCCS(=O)(=O)N1CCC(NC(=O)c2ccc(Cl)s2)CC1`, with 21%. Then `CCCN(C(=O)c1cccnc1)c1nc2c(s1)CCc1c-2cnn1C`, with 78.2%.

Consider `Cc1nnc(C(C)N2CCc3[nH]c4ccc(Cl)cc4c3C2)o1` (configuration not stated), for which the INHIBITION amounted to 61.3%. Then `c1ccc(-c2nc3c(c(NCc4nnc5n4CCC5)n2)CCNC3)cc1`, with 39.4%.

As to `CC(C)(C)C(=O)N1CCC(COCc2ccccc2)C1` (configuration not stated), the INHIBITION is 11.9%. `Cc1nc(CN2CCCN(CC(=O)N(C)CCC#N)CC2)no1`: the INHIBITION is on record as 36.5%. Then `COc1ncc(-c2nccn2C(C)CCn2cccn2)cn1` (configuration not stated), with 66.9%. Then `O=C(CCc1nnc(-c2ccccc2)o1)N1CCCC1c1ccccn1` (configuration not stated), with 17.8%; and `COC(=O)c1c(Cl)c(C2CC2)nc2onc(C)c12`, with 47.2%. Then `CCOc1cc(NC(=O)N2CCC(c3nnc[nH]3)CC2)ccc1C`, with 56.6%. Turning to `CCOCC(=O)N1CCc2c(ncnc2N2CCOCC2)C1`, the INHIBITION is -68.2%. Then `Cc1nn(C)cc1C1SCC(=O)Nc2c1c(O)nn2C(C)C` (configuration not stated), with 30.5%.

Turning to `Cn1cncc1CNC1CC2(CCN(S(C)(=O)=O)CC2)c2ccccc21` (configuration not stated), the INHIBITION was 23.1%. For the molecule `CC(=O)N1CC[C@H]2OCC[C@@H](C(=O)NCc3ccco3)[C@H]2C1`, the INHIBITION amounted to 35.7%. Then `COCC(=O)N1CCCC2(CCN(CCN3CCCC3)CC2)C1`, with -12.1%. Then `CCn1nccc1S(=O)(=O)N1CCC2(CCCN(C(C)C)C2=O)C1` (configuration not stated), with 33%; and `O=C(NCCSc1ccccc1)[C@H]1CNC[C@H](C(=O)N2CCOCC2)C1`, with 11.2%; and `COCCNC(=O)Cn1nc(C(C)C)c2cnn(C(C)(C)C)c2c1=O`, with -7.35%.

Consider `CC(C)C(=O)N1CCN(Cc2cnn(C)c2)CC2(CC(=O)N(C)C2)C1` (configuration not stated), for which the INHIBITION was -10.3%. Then `O=C(NCc1cc(-c2ccccc2)no1)NCC1CCCO1` (configuration not stated), with 1.06%; and `COc1ccc(C(=O)NC2CC2)c(OC)c1`, with 23.6%. Then `CSc1ccccc1NC(=O)C1CN(C(=O)c2ccc3c(c2)OCO3)C1`, with 12.7%.

As for `CCn1nc(C)c2c1cnn2CCNS(=O)(=O)CC`, the INHIBITION stood at 30%.

For `O=C(NC1CC1)c1cc(NC(=O)N2CCCC2)ccc1Cl`, the INHIBITION is 31.9%.

As to `Cc1ccc(CN2CCCC3(CCN(Cc4ccc(C)o4)C3)C2)o1` (configuration not stated), the INHIBITION stood at 74.7%.

As for `CCc1nc(CSC2CCCN(c3cnn(C)c3)C2=O)cs1` (configuration not stated), the INHIBITION came to 29%. Take `O=C(c1cnc(Nc2ccccc2)nc1)N1CCCC2(CCNC2)C1` (configuration not stated): the INHIBITION is 58.1%. Then `Cc1cc(C2CCCN2C(=O)c2cc3c(s2)CCC3)no1` (configuration not stated), with 15.3%; and `COCC(=O)N1CCc2ncc(Cn3cncn3)n2CC1`, with 15.9%.
